“And” between values parts separate entries of the source, which are not always exact repeats. Identical values can stand only once. Inconclusive results are not listed. Some compounds were tested as several samples or in several runs, with calls that do not always agree. The source made the active and inactive calls. Unless noted, calls follow the shape of the dose curve; as a rule, active = well fitted curve in the direction sought with a large enough effect; inconclusive = small, poorly fitted or top-dose-only effect, or another doubt; inactive = no such curve, though single readings can be large; an effect the other way counts as inactive or inconclusive.
Columns and labels:
[1] = biological target: Cytochrome P450 1A2 (Homo sapiens) (UniProt P05177); assay: p450-cyp1a2 (AID 410; calls by dose curve;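 also: -100% = full effect of reference inhibitor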)
Chain of Cytochrome P450 1A2 (Homo sapiens) (P05177 whole entry, looked up): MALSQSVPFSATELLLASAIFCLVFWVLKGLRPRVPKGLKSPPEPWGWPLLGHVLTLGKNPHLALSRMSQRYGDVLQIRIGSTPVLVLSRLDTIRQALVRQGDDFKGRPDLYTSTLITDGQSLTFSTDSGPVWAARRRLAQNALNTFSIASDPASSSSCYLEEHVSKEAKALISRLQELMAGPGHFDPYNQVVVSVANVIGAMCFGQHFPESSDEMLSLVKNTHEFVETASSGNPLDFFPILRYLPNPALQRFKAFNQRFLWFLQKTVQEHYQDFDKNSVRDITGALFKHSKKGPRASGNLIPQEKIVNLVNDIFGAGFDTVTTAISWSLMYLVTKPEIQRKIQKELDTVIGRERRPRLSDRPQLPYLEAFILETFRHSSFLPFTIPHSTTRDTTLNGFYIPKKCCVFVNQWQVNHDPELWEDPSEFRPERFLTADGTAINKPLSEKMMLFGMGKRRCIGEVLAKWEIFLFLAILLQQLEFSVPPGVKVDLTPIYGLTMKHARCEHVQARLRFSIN
In short: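 Human CYP1A2 (20nM) demethylated Luciferin-ME at its Km (100uM) in 100mM KPO4. After 10 min compound preincubation, NADPH regeneration ran the reaction 60 min at room temperature. Luciferin was read by luminescence, normalized to 57 uM furafylline.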

[2] = biological target: Glucocorticoid receptor (Homo sapiens) (UniProt P04150); assay: GR-GFP Redistribution (AID 450;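 active = compounds whose dose series gives a full or clear partial fitted curve of increased nuclear translocation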; also: potency is read from the fitted curve at half-maximal effect); conditions: U2OS GR-GFP nuclear translocation, laser cytometry, 2 h
Chain of Glucocorticoid receptor (Homo sapiens) (P04150 whole entry, looked up, the tested form may be a part): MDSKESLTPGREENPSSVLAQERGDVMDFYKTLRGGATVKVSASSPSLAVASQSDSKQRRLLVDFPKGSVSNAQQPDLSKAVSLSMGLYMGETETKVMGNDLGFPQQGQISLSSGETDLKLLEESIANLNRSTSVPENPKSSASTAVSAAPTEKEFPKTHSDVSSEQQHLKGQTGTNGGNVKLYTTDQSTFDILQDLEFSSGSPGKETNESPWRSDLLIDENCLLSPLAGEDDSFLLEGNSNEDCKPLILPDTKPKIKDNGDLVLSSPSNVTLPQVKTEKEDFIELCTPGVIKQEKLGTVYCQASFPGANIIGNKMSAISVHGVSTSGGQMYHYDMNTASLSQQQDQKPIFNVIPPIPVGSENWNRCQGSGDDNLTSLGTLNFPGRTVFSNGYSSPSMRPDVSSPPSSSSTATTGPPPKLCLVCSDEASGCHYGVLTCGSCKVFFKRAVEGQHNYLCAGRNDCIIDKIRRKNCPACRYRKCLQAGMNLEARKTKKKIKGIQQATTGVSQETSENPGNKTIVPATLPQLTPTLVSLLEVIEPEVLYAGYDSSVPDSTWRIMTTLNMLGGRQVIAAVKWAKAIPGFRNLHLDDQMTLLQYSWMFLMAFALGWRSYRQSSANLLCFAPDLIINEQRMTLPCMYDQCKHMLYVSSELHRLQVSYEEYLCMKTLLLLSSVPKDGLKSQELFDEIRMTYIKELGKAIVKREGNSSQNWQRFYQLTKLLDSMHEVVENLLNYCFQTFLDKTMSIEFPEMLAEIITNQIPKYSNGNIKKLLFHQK

[3] = biological target: Glucocorticoid receptor (Homo sapiens) (UniProt P04150); assay: GR-EFC Redistribution (AID 451; calls by dose curve; also: potency is read from the fitted curve at half-maximal effect); conditions: CHO-K1 GR-EFC translocation, beta-gal luminescence, 2 h
In short: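 CHO-K1 cells stably expressing nuclear-localized β-gal enzyme acceptor and GR fused C-terminally to the enzyme donor fragment; ligand-driven nuclear translocation restores β-gal by complementation. Compounds titrated up to 46 uM final, 2 h at 37 °C; luminescence read.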

[4] = biological target: Mitogen-activated protein kinase 10 (Mus musculus) (UniProt Q61831); assay: JNK3 AlphaScreen Assay (AID 530; active = well fitted curve in either direction with a large enough effect, not every such curve was filed as active;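 also: kinase came from lysate of stimulated human HepG2 cells; signal reports phosphorylation of biotinylated GST-cJun 1-79 at Ser73 with 10 µM ATP; % is scaled to controls: 0 for no effect and ±100 for the full control effect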)
In short: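 JNK3 came from HepG2 lysates pre-activated with IL-1beta and TNF-alpha and phosphorylated biotinylated GST-cJun (1-79) at 10 uM ATP, pH 7.6, room temperature. Compounds were titrated. AlphaScreen signal used anti-phospho-cJun (Ser73) antibody.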

[5] = biological target: Cytochrome P450 3A4 (Homo sapiens) (UniProt P08684); assay: qHTS Assay for Activators of Cytochrome P450 3A4 (AID 885); also: nearly all actives have a fitted effect of over 65% in size
Chain of Cytochrome P450 3A4 (Homo sapiens) (P08684 whole entry, looked up): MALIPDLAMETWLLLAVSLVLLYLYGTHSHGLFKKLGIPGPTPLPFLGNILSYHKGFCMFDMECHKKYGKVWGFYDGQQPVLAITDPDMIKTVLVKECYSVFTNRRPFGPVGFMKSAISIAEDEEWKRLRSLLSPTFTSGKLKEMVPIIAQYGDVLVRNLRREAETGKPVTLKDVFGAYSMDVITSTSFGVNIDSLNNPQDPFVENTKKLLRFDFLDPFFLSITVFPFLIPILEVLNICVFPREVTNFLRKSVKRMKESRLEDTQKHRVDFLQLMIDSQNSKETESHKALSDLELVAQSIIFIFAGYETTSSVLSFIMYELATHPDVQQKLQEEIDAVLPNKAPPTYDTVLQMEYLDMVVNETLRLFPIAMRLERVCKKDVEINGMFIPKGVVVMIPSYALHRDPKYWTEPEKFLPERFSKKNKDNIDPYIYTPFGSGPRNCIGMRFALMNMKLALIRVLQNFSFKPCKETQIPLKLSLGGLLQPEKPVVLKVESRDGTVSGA
In short: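 Quantitative HTS format: compounds preincubated with 20nM human CYP3A4 and Luciferin-PPXE substrate at KM, reaction started by NADPH regeneration, stopped after 60 min, luciferase luminescence read 20 min later.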

[6] = biological target: Cytochrome P450 2D6 (Homo sapiens) (UniProt P10635); assay: qHTS Assay for Inhibitors and Substrates of Cytochrome P450 2D6 (AID 891); also: nearly all actives have a fitted effect of over 60% in size; also: potency is read from the fitted curve at half-maximal effect
In short: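 Human CYP2D6 (5 nM) with 30 uM Luciferin-ME EGE (at Km) in 100 mM KPO4, compound preincubated 10 min, then NADPH regeneration system for 60 min at room temperature. Luciferin read by luminescence; normalized to 1.43 uM quinidine.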

[7] = biological target: Ubiquitin carboxyl-terminal hydrolase 1 (Homo sapiens) (UniProt O94782); assay: Inhibitors of USP1/UAF1: Pilot qHTS (AID 504865);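 also: rhodamine fluorescence freed from ubiquitin-rhodamine substrate followed over time; top concentration of the series differs between compounds; % is scaled to controls: 0 for no effect and ±100 for the full control effect; nearly all actives have a fitted effect of over 35% in size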
Chain of Ubiquitin carboxyl-terminal hydrolase 1 (Homo sapiens) (O94782 whole entry, looked up): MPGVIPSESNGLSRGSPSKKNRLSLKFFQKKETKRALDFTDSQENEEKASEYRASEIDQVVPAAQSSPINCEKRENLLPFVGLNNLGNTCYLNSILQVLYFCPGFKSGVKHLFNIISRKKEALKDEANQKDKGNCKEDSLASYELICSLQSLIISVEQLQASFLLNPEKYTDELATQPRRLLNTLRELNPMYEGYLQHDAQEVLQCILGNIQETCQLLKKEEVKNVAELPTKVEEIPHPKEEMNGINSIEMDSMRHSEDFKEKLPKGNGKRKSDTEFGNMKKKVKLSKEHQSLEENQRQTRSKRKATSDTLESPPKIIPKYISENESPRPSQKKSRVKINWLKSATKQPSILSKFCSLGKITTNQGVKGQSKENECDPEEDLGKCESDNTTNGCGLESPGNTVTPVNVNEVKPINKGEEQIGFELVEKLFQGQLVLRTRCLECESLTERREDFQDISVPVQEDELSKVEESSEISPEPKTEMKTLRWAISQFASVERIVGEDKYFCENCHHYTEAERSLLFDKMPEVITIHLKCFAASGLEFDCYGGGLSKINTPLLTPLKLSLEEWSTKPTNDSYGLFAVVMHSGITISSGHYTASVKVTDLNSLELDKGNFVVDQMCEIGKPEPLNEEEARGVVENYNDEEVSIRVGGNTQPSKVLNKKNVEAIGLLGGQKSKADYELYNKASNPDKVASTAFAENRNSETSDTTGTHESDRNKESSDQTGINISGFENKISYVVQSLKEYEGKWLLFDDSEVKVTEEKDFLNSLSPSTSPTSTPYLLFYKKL
In short: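 USP1/UAF1 complex (1nM) preincubated with compound 15 min at room temperature, then Ub-Rho substrate (150nM final) added. Fluorescence read kinetically at 480/540 nm, 6 reads every 60 seconds. Buffer: 50mM HEPES pH 7.8, 0.5mM EDTA, 0.1 mg/ml BSA, 1mM TCEP, 0.01% Tween-20.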

[8] = biological target: DNA dC->dU-editing enzyme APOBEC-3G (Homo sapiens) (UniProt Q9HC16); assay: qHTS for inhibitors of Vif-A3G interactions: Validation (AID 588379); also: 0% is about no effect
In short: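 HeLa cells stably expressing Vif and A3G-eYFP, 700 cells/well, incubated overnight at 37 deg C, then exposed to compound overnight at 37 deg C. Inhibition of Vif-mediated degradation read as increased yellow fluorescence (Ex 488/Em 500-530) by laser-scanning cytometry.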

[9] = tested on: Zika virus NS2B-NS3 protease; assay: Primary screen GU AMC qHTS for Zika virus inhibitors (AID 1347154);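 also: 0% = no-inhibitor control and -100% = no-enzyme control; nearly all actives have a fitted effect of over 70% in size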
In short: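 Unlinked Zika NS2B hydrophilic domain/NS3 protease domain noncovalent complex (25 nM final) in 10 mM Tris-HCl pH 8.0, 0.01% Tween 20, with AMC peptide substrate. Fluorescence (ex 340, em 450 nm) change over 15 min, room temperature; percent inhibition fitted to 4-parameter Hill equation.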

[10] = Primary qHTS for small molecule stabilizers of the endoplasmic reticulum resident proteome: Secreted ER Calcium Modulated Protein (SERCaMP) assay (AID 1508630); also: % is scaled to controls: 0 for no effect and ±100 for the full control effect
In short: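 GLuc-SERCaMP-expressing SH-SY5Y cells, pretreated 16 h with compound, are challenged with thapsigargin to empty ER calcium stores; after 4 h, coelenterazine is added directly to the medium and luminescence is imaged.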

[11] = AP1 Signaling Pathway (AID 357; active = well fitted curve in either direction with a large enough effect, not every such curve was filed as active; also: % is scaled to controls: 0 for no effect and ±100 for the full control effect)
In short: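 ME-180 cells with beta-lactamase reporter under AP-1 response element, stimulated with EC50 EGF; compounds tested in titration series, 5 h at 37 °C. CCF4 substrate added 2.5 h at room temperature; 460/530 nm emission ratio gave %activity and AC50.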

[12] = NFAT Signaling Pathway (AID 444; active = well fitted curve in either direction with a large enough effect, not every such curve was filed as active;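 also: carbachol stimulus at about its EC50 of 1 µM final; % is scaled to controls: 0 for no effect and ±100 for the full control effect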); conditions: Jurkat NFAT-bla M1, carbachol, beta-lactamase ratio, 5 h; at 38 µM (top of the series)
In short: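 Jurkat cells carrying an NFAT-driven β-lactamase reporter and co-transfected muscarinic M1 receptor were treated with compound plus carbachol (1 uM final, an EC50 level) for 5 h at 37 °C. CCF4 loading followed for 1 h at RT; 460/530 nm ratio gave %activity.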

[13] = Stat Signaling Pathway (AID 446; active = well fitted curve in either direction with a large enough effect, not every such curve was filed as active)
In short: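 IL-6/STAT signaling read in ME-180 cells via an SIE beta-lactamase reporter. Stimulus was 40 pM IL-6 (its AC50) for 5 hrs, so both activation and inhibition register.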

[14] = biological target: 3',5'-cyclic-AMP phosphodiesterase 4B (Homo sapiens) (UniProt Q07343); assay: qHTS Assay for Inhibitors of PDE-IV (AID 607; active = well fitted activation curve with a large enough effect in the main read-out, with a control signal flat, not every such curve was filed as active; also: % of control where 0% means no effect)
Chain of 3',5'-cyclic-AMP phosphodiesterase 4B (Homo sapiens) (Q07343 whole entry, looked up): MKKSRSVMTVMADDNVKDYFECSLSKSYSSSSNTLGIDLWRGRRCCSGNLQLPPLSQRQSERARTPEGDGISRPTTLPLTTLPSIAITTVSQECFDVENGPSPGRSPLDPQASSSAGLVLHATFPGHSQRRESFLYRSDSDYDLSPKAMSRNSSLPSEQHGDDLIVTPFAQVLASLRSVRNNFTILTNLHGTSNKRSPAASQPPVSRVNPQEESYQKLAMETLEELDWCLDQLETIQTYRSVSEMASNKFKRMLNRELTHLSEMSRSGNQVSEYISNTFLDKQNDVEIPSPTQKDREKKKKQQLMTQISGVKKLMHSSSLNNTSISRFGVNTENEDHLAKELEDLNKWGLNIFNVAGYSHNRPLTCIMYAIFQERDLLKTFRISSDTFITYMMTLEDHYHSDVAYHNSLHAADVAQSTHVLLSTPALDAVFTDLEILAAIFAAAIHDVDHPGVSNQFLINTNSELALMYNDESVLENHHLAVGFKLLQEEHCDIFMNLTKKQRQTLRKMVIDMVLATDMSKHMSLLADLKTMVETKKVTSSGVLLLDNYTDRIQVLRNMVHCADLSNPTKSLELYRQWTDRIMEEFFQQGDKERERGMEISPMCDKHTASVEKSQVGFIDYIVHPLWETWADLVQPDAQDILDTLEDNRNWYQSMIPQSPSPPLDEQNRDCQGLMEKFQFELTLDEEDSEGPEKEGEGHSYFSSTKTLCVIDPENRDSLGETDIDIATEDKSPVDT
In short: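 Live HEK293 cells with a modified cyclic nucleotide-gated (CNG) channel report intracellular cAMP via membrane-potential dye fluorescence (ex 535/em 590 nm). Endogenous PDE-IV was targeted. Compounds were tested at up to 22.9 uM final; RO 20-1724 100 uM served as control.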

[15] = biological target: Guanine nucleotide-binding protein G(i) subunit alpha-1 (Homo sapiens) (UniProt P63096); assay: qHTS Assay for Inhibitors of RGS12 GoLoco Motif Activity (Green Fluorophore) (AID 879);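 also: 0% = labeled peptide with Gαi1 and full inhibition = labeled peptide alone without protein; negative values mean loss of peptide binding seen as reduced polarization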
Chain of Guanine nucleotide-binding protein G(i) subunit alpha-1 (Homo sapiens) (P63096 whole entry, looked up): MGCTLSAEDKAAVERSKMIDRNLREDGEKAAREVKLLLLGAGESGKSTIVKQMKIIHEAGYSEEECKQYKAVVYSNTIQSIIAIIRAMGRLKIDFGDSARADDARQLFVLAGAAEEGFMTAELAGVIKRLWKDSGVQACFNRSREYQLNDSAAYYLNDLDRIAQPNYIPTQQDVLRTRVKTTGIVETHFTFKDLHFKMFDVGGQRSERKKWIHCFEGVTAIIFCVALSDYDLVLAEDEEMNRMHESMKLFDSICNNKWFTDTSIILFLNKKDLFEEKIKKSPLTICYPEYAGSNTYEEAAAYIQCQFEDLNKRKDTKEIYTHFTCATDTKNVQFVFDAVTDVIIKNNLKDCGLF
In short: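 Fluorescence polarization assay: 50 nM Gαi1 with 10 nM FITC-labeled RGS12 GoLoco peptide in 10 mM Tris pH 7.5, 150 mM NaCl, 0.1 mM GDP, 0.05% NP40, 10 min at room temperature with compound.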

[16] = biological target: Pyruvate kinase (Leishmania mexicana) (UniProt Q27686); assay: qHTS Validation Assay for Inhibitors of Leishmania Mexicana Pyruvate Kinase (AID 945);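 also: 0% = DMSO only neutral control wells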
Chain of Pyruvate kinase (Leishmania mexicana) (Q27686 2-499 E452W): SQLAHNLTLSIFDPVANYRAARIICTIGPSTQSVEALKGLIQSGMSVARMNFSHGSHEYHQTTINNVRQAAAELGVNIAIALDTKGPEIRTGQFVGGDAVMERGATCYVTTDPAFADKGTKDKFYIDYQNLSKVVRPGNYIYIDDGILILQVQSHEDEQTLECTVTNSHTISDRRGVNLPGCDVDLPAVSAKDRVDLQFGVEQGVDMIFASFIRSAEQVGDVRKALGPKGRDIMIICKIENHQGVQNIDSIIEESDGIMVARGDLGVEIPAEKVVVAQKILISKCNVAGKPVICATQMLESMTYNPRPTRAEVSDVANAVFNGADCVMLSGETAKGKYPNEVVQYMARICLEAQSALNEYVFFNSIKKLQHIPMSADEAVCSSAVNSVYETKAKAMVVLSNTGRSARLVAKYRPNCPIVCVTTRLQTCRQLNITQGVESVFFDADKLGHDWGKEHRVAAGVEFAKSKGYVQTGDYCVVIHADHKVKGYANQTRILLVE
In short: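 Luminescent ATP detection (PKLight) after a 1 h room-temperature reaction of 0.2 nM LmPYK E451W mutant with 0.5 mM PEP and 0.1 mM ADP at pH 7.2. Activity is normalized to DMSO-only control wells.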

[17] = biological target: Pyruvate kinase PKM (Homo sapiens) (UniProt P14618); assay: qHTS Assay for Activators of Human Muscle Pyruvate Kinase (AID 954; active = well fitted curve in the direction sought with a large enough effect, not every such curve was filed as active;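 also: 0% = uninhibited enzyme and -100% = no enzyme or full thiadiazolimine inhibition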)
Chain of Pyruvate kinase PKM (Homo sapiens) (P14618 whole entry, looked up): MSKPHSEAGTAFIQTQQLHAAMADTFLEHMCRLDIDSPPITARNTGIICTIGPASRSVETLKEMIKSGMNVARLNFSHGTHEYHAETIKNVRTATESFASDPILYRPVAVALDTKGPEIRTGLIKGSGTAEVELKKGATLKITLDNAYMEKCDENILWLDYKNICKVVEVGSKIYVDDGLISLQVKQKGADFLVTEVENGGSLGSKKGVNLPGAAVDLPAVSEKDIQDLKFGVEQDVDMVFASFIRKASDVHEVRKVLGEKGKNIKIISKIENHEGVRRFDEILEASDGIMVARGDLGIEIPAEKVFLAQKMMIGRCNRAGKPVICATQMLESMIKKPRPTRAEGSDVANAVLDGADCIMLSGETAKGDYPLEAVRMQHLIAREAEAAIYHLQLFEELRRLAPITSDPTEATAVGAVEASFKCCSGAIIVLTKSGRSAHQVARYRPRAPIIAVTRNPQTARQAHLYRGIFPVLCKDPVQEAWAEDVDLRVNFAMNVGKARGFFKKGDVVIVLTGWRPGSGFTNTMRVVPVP
In short: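 Enzyme was run at intermediate activity so both inhibitors and activators could be detected. ATP formed from ADP and PEP by 0.1 nM human PKM2 during a 1 h room-temperature incubation was quantified by coupled luciferase luminescence.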

[18] = biological target: Alpha-galactosidase A (Homo sapiens) (UniProt P06280); assay: Counterscreen for Glucocerebrosidase Inhibitors: qHTS Assay for Human alpha-Galactosidase at pH 4.5 (AID 992); also: 0% is about no effect
In short: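 Read-out is 4-methylumbelliferone fluorescence (365 nm excitation, 440 nm emission) after a pH 10 NaOH/glycine stop. Reactions held 2 nM enzyme and 80 uM substrate at pH 4.5 for 20 min at room temperature.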

[19] = biological target: alpha-glucosidase (Oryza sativa, rice) (UniProt Q653V4); assay: Counterscreen for Glucocerebrosidase Inhibitors: qHTS Assay for Rice alpha-Glucosidase at pH 5.0 (AID 997);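 also: 0% = full activity with enzyme and -100% = basal without enzyme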
In short: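 Rice alpha-glucosidase (4 nM final) with 400 uM 4-methylumbelliferyl-alpha-D-glucopyranoside in citrate buffer pH 5.0, 20 min at room temperature, stopped at pH 10; fluorescence 365/440 nm, compounds 0.7 nM–77 uM, AC50 from Hill fits.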

c1ccc([C@H]2CNCc3ccccc32)cc1
inactive: Potency [1] | Potency [2] > 46 µM | Potency [3] > 46 µM | outcome [4] | Potency [5] | Potency [7] | Potency [8] | Potency [9] | Potency [10]
active: Potency [6] 5.01 µM

COC(=O)N1CCN(C(=O)Cc2ccc(Cl)c(Cl)c2)[C@H](CN2CCCC2)C1
inactive: outcome [11] | Potency [1] | activity change, negative = inhibition [12] -16% | outcome [13] | Potency [3] > 46 µM | Potency [14] | outcome [15] | Potency [5] | outcome [16] | outcome [17] | outcome [18] | outcome [19] | Potency [8] | Potency [9] | Potency [10]
> 46 µM (inactive) and 1.28 µM (active): Potency [2]

C[C@H](N)Cc1c[nH]c2ccc(O)cc12
inactive: outcome [11] | Potency [1] | activity change, negative = inhibition [12] 3.63% | outcome [13] | Potency [2] > 46 µM | Potency [3] > 46 µM | outcome [4] | Potency [14] | outcome [15] | outcome [16] | outcome [17] | outcome [18] | outcome [19] | Potency [8] | Potency [9] | Potency [10]

C=C1[C@@H](O)C2C=CC[C@H](C)C(=O)[C@@](C)(O)C=C[C@@H](OC(C)=O)[C@@]23C(=O)N[C@H](Cc2ccccc2)[C@@H]3[C@@H]1C (some centres undefined)
inactive: Potency [1] | Potency [2] > 46 µM | Potency [3] > 46 µM | outcome [4] | Potency [14] | Potency [5] | Potency [7] | Potency [8] | Potency [9] | Potency [10]

CCOC(=O)c1ncn2c1[C@H]1CCCN1C(=O)c1cc(OC)ccc1-2
inactive: outcome [11] | Potency [1] | activity change, negative = inhibition [12] 7.15% | outcome [13] | Potency [2] > 46 µM | Potency [3] > 46 µM | outcome [4] | Potency [14] | outcome [15] | Potency [6] | outcome [16] | outcome [17] | outcome [18] | outcome [19] | Potency [7] | Potency [8] | Potency [9] | Potency [10]

COC(=O)CN1CN(c2ccccc2)C2(CCN(Cc3ccc4ccccc4c3)CC2)C1=O
inactive: Potency [1] | Potency [2] > 46 µM | Potency [3] > 46 µM | outcome [4] | Potency [14] | Potency [5] | Potency [8] | Potency [9] | Potency [10]

C[C@@H]1O[C@@H](O[C@H]2C[C@@H](O)[C@]3(CO)[C@@H]4C(CC[C@]3(O)C2)[C@@]2(O)CC[C@H](C3=CC(=O)OC3)[C@@]2(C)C[C@H]4O)[C@H](O)[C@H](O)[C@H]1O (some centres undefined)
inactive: Potency [8] | Potency [9] | Potency [10]

CC(C)(c1ccc(OCC2CO2)cc1)c1ccc(OCC2CO2)cc1 (centres undefined)
inactive: Potency [9] | Potency [10]
